# Measurements as given in the supplement of paper PMC7156485.
# “And” between values parts separate entries of the source, which are not always exact repeats. Equal entries are not always repeated. ± gives the standard deviation of the averaged measurements.
# System: HCC1569
# Experiment: cell number relative to DMSO (% of DMSO); higher = more cells (less growth inhibition / toxicity)
# Conditions: concentration: 10 µM; 24 h
# Outline: (§1)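 Cells were seeded at 800 per well in 384-well plates with RPMI containing 10% FBS; both HCC1569 and TDF lines were used. Compounds were added at 10 µM for 24 h at 37 °C, in triplicate, before fixation in 3.7% formaldehyde and staining with a rabbit anti-H1.0 antibody, an AlexaFluor 647 secondary and DAPI. H1.0 nuclear intensity or cell number is reported as percent of the plate control using the median of replicates, and HCC1569 values were smoothed for positional effects.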
# 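Note: TDF denotes transformed human dermal fibroblasts of mesenchymal origin.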
row,SMILES,cell number
1,"CCCCCC(O)CCC1C(O)CC(=O)C1CCCCCCC(=O)O (configuration not stated) [13,14-Dihydro-prostaglandin E1]",97.1
2,COc1cc2nccc(Oc3ccc(NC(=O)Nc4cc(C)on4)c(Cl)c3)c2cc1OC.O [VEGFR Tyrosine Kinase Inhibitor IV],82.4
3,"O=c1cc(-c2ccccc2)oc2cc(O)c(O)cc12 [6,7-Dihydroxyflavone]",102
4,NC(N)=NCc1cccc(I)c1.NC(N)=NCc1cccc(I)c1.O=S(=O)(O)O [m-Iodobenzylguanidine hemisulfate],109
5,CC(=O)OC1C(=O)C2(C)C(O)CC3OCC3(OC(C)=O)C2C(OC(=O)c2ccccc2)C2(O)CC(OC(=O)C(O)C(NC(=O)c3ccccc3)c3ccccc3)C(C)=C1C2(C)C (configuration not stated) [Taxol],60.2 ± 4.1
6,O=C(NC(Cc1ccccc1)C(=O)CCl)OCc1ccccc1 [Z-L-Phe chloromethyl ketone],54.9

# System: TDF
# Experiment: as above
# Conditions: concentration: 10 µM; 24 h
# Outline: as §1
row,SMILES,cell number
1,"O=c1cc(-c2ccccc2)[nH]c2nc(Cl)ccc12 [7-Chloro-4-hydroxy-2-phenyl-1,8-naphthyridine]",20.4
2,Cl.Cl.N=C(N)c1ccc(N)cc1 [4-Aminobenzamidine dihydrochloride],102
3,CCCCCCCCCCCCCCCCCCOCC(COP(=O)([O-])OCC[N+](C)(C)C)OC(C)=O (configuration not stated),115
4,COc1cc(O)c(C(=O)C=Cc2ccccc2)c(OC)c1 [Flavokawain B],81.6
5,CC(C)C(CO)Nc1nc(Nc2ccc(C(=O)O)c(Cl)c2)c2ncn(C(C)C)c2n1 (configuration not stated) [Purvalanol B],110
6,COc1ccc(-c2cc(=O)c3c(OC)c(OC)c(OC)cc3o2)cc1OC [Sinensetine],99.8
7,CCCCCCCCCCCCCC(=O)NC(C)C(O)c1ccccc1 [D-erythro MAPP],99.8
8,O=c1cc(N2CCOCC2)oc2c(-c3ccccc3)cccc12,102
9,CNCCC(Oc1ccc(C(F)(F)F)cc1)c1ccccc1.Cl (stereo not drawn) [R-(-)-Fluoxetine hydrochloride],105
10,Cc1cccc(-c2[nH]c(C(C)(C)C)nc2-c2ccc3c(c2)OCO3)n1.Cl [TGF-b RI Inhibitor III],84
11,Cc1cnc(NC(=O)C2=C(O)c3ccccc3S(=O)(=O)N2C)s1 [Meloxicam],105
12,"O=C(O)COc1ccc(C(=O)c2cccs2)c(Cl)c1Cl [[2,3-dichloro-4-(2-thienylcarbonyl)phenoxy]acetic acid]",99.8
13,CC(=O)NC(CS)C(=O)O (configuration not stated) [N-Acetyl-Cysteine],95.1
14,COc1ccc(Cl)cc1C(=O)NCCc1ccc(S(=O)(=O)NC(=O)NC2CCCCC2)cc1 [Glyburide],102
15,CC(C)NCC(O)COc1ccc(CC(N)=O)cc1 (stereo not drawn) [R(+)-Atenolol],109
16,O=c1c(-c2ccc(F)cc2)c(-c2ccncc2)[nH]n1-c1ccc(Cl)cc1 [p38 MAP Kinase Inhibitor],111
17,COc1ccc(/C=C\c2cc(OC)c(OC)c(OC)c2)cc1OP(=O)([O-])[O-].[Na+].[Na+],10.1
18,CN1CCN(C2Cc3ccccc3Sc3ccc(Cl)cc32)CC1.O=C(O)C=CC(=O)O (configuration not stated) [Clorotepine maleate],102
19,O=C(O)c1cc(N(Cc2ccccc2O)Cc2ccccc2O)ccc1O [Lavendustin B],95.2
20,N#CC(=C(N)Sc1ccccc1N)C(C#N)=C(N)Sc1ccccc1N,95.9 and 96.9
21,O=c1cc(-c2ccccc2)oc2cc(O)c(O)c(O)c12 [Baicalein],92.95 ± 0.67
22,CCCCNc1ccc(C(=O)OCCN(C)C)cc1.Cl [Tetracaine hydrochloride],101
23,COc1cc(C(O)C(=O)O)ccc1O (configuration not stated) [hydroxy(4-hydroxy-3-methoxyphenyl)acetic acid],99.1
24,CN(C)CCOC(=O)COc1ccc(Cl)cc1.Cl [Centrophenoxine hydrochloride],98.6
25,CC(=O)Oc1cc(C(C)C)c(OCCN(C)C)cc1C.Cl [Moxisylyte hydrochloride],104
26,NCC(O)(CS(=O)(=O)O)c1ccc(Cl)cc1 (configuration not stated) [2-Hydroxysaclofen],94.6
